The values that follow come from PubChem BioAssay (NCI).

“And” between values parts separate entries of the source, which are not always exact repeats. Identical values can stand only once. About 83,000 compounds went through this panel and 20% of them were active in at least one assay; those are over-represented in the sample as a whole.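 Each cell line was grown in a 96-well plate and treated with one concentration of compound for 48 hours. Values below 10 were considered active.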 The source made the active and inactive calls.

The first assay deals with HL-60(TB) leukemia. As to the kind of experiment: NCI-60 one-dose screen, 48 h (100 = growth as untreated, 0 = no growth, -100 = all killed). To be noted: 10 µM unless noted.
Turning to `COc1ccc(-c2cn(-c3cccc(C(=O)/C=C/c4cc(OC)c(OC)c(OC)c4)c3)c(=O)[nH]2)cc1OC`, the growth was 66.6% (inactive).
Take `Clc1cc(Cl)cc(N2N=C(c3cccc(Nc4ccncc4)c3)CC2c2ccc3c(c2)OCO3)c1` (stereo not drawn): the growth was 8.01% (active).
Take `Cc1ccc(NCCN(C)CC(C)O)c2c(=O)c3ccc(Cl)cc3sc12` (stereo not drawn): the growth was 9.65% (active).
With `COc1ccc(C2=Cn3c(CCC(=O)c4nc5ccccc5[nH]4)nnc3SC2)cc1`, the growth was 95.6% (inactive).
For the compound `Cn1c(-c2c(N)n(Cc3ccc(C(F)(F)F)cc3)c3nc(C#N)c(C#N)nc23)nc2ccccc21`, the growth is -54.6% (active).
Still for that read-out and setting: as for `CC(=O)O[C@H]1C(=O)[C@@]2(C)C([C@H](OC(=O)c3ccccc3)[C@]3(O)C[C@H](OC(=O)[C@H](O)[C@@H](NC(=O)c4ccccc4)c4ccccc4)C(C)=C1C3(C)C)[C@]1(OC(C)=O)CO[C@@H]1C[C@@H]2O` (stereo partly drawn), the figure is 9.14% (active).
For the compound `COC(=O)C1=C(C(=O)ONCCN(C)C)C2C=CC1(C(Cc1ccccc1)Nc1ccc(F)cc1)O2` (stereo not drawn), the growth was 35.8% (inactive).
The same measure, in the same setting: as for `C=C1C(=O)O[C@H]2[C@H]1CC/C(COC(=O)NCc1ccc(OC)cc1)=C\CC[C@@]1(C)O[C@@H]21`, the figure is 11.1% (inactive); as for `CC(=O)N1CC(=O)NC1=S`, 103% (inactive).
With `Cc1ccc(S(=O)(=O)Nc2nc3ccccc3nc2Nc2ccc3nsnc3c2)cc1`, the growth is 45.4% (inactive) and 37.2% (inactive).
Same read-out and setting: the result for `COc1ccc(OC)c(/C=N/Nc2ncnc3c2c(C)nn3C)c1` reads 88.9% (inactive).
Still for that read-out and setting: the result for `COc1ccc2c(c1)C(C)Cc1c(ncnc1-n1c(C)nc3ccccc31)N2C` (stereo not drawn) reads 1.95% (active); that for `Cn1cc(-c2cc3c(Nc4ccc(CC(=O)Nc5cc(C(C)(C)C)on5)cc4)ncnc3[nH]2)cn1`, 6.63% (active) and -21.3% (active).
As to `CN1CCN(c2ccc(NC(=O)c3cncnc3Nc3ccc(OCc4ccccn4)c(Cl)c3)cc2)CC1`, the growth was -57.9% (active).

Still in this assay, the particulars now being: 30 µM.
`CN(C)CCNc1ncc(F)c(-c2cnc3cc(-c4cnn(C)c4)ccn23)n1`: the growth was 4.9% (active).
For the compound `CC(C)(C)c1cc(NC(=O)Cc2ccc(-c3cnc4cc(-c5cnn(CCN6CCOCC6)c5)ccc4n3)cc2)no1`, the growth is 6.45% (active).
For `CNC(=O)c1cc(Oc2ccc(CC(=O)Nc3cc(C(C)(C)C)nn3C)cc2)ccn1`, the growth was 68.2% (inactive).

Staying with this assay, now noted: 50 µM.
For the compound `O=c1[nH]cc(F)c(=O)[nH]1`, the growth was 77.6% (inactive).
Still for that read-out and setting: the result for `CC1(C)OB(c2ccc(Cn3cc(F)c(=O)[nH]c3=O)cc2)OC1(C)C` reads 32.5% (inactive).
On to `S=c1nc[nH]c2nc[nH]c12`, for which the growth is 12.6% (inactive).

The assay is the same for the next values; noted with them: 100 µM.
For `CC(=O)/C=C/c1ccc(N(C)Cc2ccc(C(C)(C)C)cc2)cc1`, the growth was -48.9% (active).
Same read-out and setting: as for `COc1ccc(C(=O)/C=C/c2ccc(OCc3ccc(Cl)cc3)cc2)cc1OC`, the figure is 18.7% (inactive); as for `S=P(N1CC1)(N1CC1)N1CC1`, 9.95% (active).
For the compound `CCN(Cc1ccccc1)c1ccc(/C=C2\COc3ccccc3C2=O)cc1`, the growth is 8.32% (active).
For the compound `Cc1[nH]c(-c2nc3ccccc3[nH]2)c(C)c1C(=O)NC(C)C1CCCCC1` (stereo not drawn), the growth is -83.4% (active).
With `O=C(/C=C/c1cccc(Oc2ccc(Cl)cc2)c1)c1ccccc1`, the growth is -51.8% (active).
Turning to `CCc1ccccc1-n1c(N)c(C#N)c(-c2ccc(OC)c(OC)c2)c(C#N)c1=O`, the growth is 122% (inactive).
Still for that read-out and setting: the result for `CC#C[C@]1(O)CC[C@H]2[C@@H]3CCC4=CC(=O)CCC4=C3[C@@H](c3ccc4c(c3)OCO4)C[C@@]21C` reads -22.9% (active); that for `CC(=O)/C=C/c1ccc(OCc2ccc(Cl)cc2)cc1`, 14% (inactive); that for `COc1ccc(Cl)cc1C(=O)NCCc1ccc(S(=O)(=O)NC(=O)NC2CCCCC2)cc1`, 94.2% (inactive).
Same read-out and setting: as for `O=C(O)c1c(Cl)c(Cl)c(Cl)c(Cl)c1-c1c2cc(I)c(=O)c(I)c-2oc2c(I)c(O)c(I)cc12`, the figure is -52.2% (active); as for `COc1ccc(C(=O)/C=C/c2ccc(OCc3cccc(C(F)(F)F)c3)c(OC)c2)cc1OC`, -17.8% (active); as for `O=C(O)c1sccc1O`, 3.63% (active).
